# Data published in PubChem BioAssay AID1986 (Sanford-Burnham Center for Chemical Genomics, 2009).
# The campaign covered roughly 290,000 compounds. About 890 (0.31%) were called active. No stated cut-off is given here; in the data, active means inhibition mostly above about 52% (no sharp cut-off); inactive means mostly below about 76%. The sample as a whole holds a higher share of actives than the screen did.
# Assay: cell-free HIV fusion peptide-binding blockers – biochemical, uHTS, fluorescence dequenching, primary screen (AID 1986)
# Conditions: 30 min, stronger effect = higher value
# [1] = measured here: repeat confirmation average inhibition, at 18.6 µM
Structure (SMILES),inhibition (at 20 µM),inhibition [1]
Nc1c(-c2cccc(Cl)c2)cnn1-c1ccccc1,-1.8% (inactive),
COC(=O)COc1ccc(C2Nc3c(Cl)ccc(C(=O)O)c3C3C=CCC32)cc1 (stereo not given),62.9% (active),
CC1=CC(=C(C#N)c2nc3ccccc3s2)C=C(C)N1c1ccc(F)cc1F,22.6% (inactive),
COc1cc(N2CCCC2)c(OC)cc1/C=c1/sc2nc3ccccc3n2c1=O,-3.3% (inactive),
Cc1ccc(NC(=O)COC(=O)Cn2cnc3c2c(=O)n(C)c(=O)n3C)c(Cl)c1,1.4% (inactive),
COc1ccc(CN(CC(=O)NC2CCCC2)C(=O)CN2C(=O)COc3ccccc32)cc1,0.4% (inactive),
CC(C)/C=C1\CC/C(=C\c2ccc(N(C)C)cc2)C1=O,37.1% (inactive),
COC(=O)/C=c1/sc2nc3ccccc3n2c1=O,6.3% (inactive),
CCN(CC)C(=O)Cn1cc(S(=O)(=O)CC(=O)Nc2cc(OC)ccc2OC)c2ccccc21,-1.7% (inactive),
COc1cc(/C=N/NC(N)=O)cc([N+](=O)[O-])c1O,-1.1% (inactive),
O=C1NC(=Nc2ccccc2Cl)S/C1=C\c1cc([N+](=O)[O-])ccc1O,89.1% (active),124%
CC(C(=O)N(C)C1CCS(=O)(=O)C1)N1C(=O)/C(=C/c2ccco2)SC1=S (stereo not given),24.8% (inactive),
O=C1/C(=C/C=C/c2ccco2)SC(=S)N1c1ccc(O)cc1,55.7% (active),
O=C(NCc1cc([N+](=O)[O-])ccc1O)c1cccc(NS(=O)(=O)c2ccccc2)c1,4% (inactive),
Clc1ccc(-c2cnn3c(-c4ccncc4)ccnc23)cc1,-1.1% (inactive),
COc1ccc(/C=C/C(=O)NC(=S)Nc2cc3oc4ccccc4c3cc2OC)cc1,1.6% (inactive),
C=CCN1C=CC(=C/C=C(/C#N)C(=O)OCC)C=C1,-0.9% (inactive),
COc1ccc(C(=O)Nc2ccnn2C2CCN(C(=O)c3cnsn3)CC2)cc1,-1.2% (inactive),
NC(=O)c1sc2nnc(-c3ccccc3)c(-c3ccccc3)c2c1N,1.6% (inactive),
CCCCCCNc1cc2n(c(=O)n1)CCc1cc(OC)c(OC)cc1-2,-3.2% (inactive),

Structure (SMILES),inhibition (at 20 µM),inhibition [1]
COC(=O)Cn1cc(/C=C/c2cc[n+](C)cc2)c2ccccc21,115% (active),96.1%
COc1cccc(NC(=O)N(C2CCCCC2)C(C)c2cccs2)c1 (stereo not given),-4.1% (inactive),
CCc1ccccc1N(C(=O)CCC(=O)Nc1cc(C)on1)C(C(=O)NC1CCCC1)c1ccco1 (stereo not given),0.8% (inactive),
CCN(CC)c1ccc(C=O)c(OC)c1,-0.9% (inactive),
C(=N\NC1=Nc2cccc3cccc1c23)/c1ccccc1,20.5% (inactive),
Cc1ccc(C)c(NC(=O)CSc2nnc(CNC(=O)c3ccco3)n2C)c1,-1.8% (inactive),
Cc1cc2nc3c(=O)n(C4CCCCC4)c(=O)[nH]c3nc2cc1N,66.8% (active),
Cc1ccc(-c2csc3ncnc(SCC(=O)O)c23)cc1,0.9% (inactive),
COc1cc(/C=C2/C(=O)NN(c3ccc(Cl)cc3)C2=O)cc(OC)c1O,93.4% (active),53.7%
COc1ccc(OC)c(N=Cc2c(O)c3ccccc3oc2=O)c1,37.7% (inactive),
Cc1ccc(Cl)cc1N1CCN(S(=O)(=O)c2ccc3c(c2)NC(=O)C(C)C(=O)N3)CC1 (stereo not given),1.3% (inactive),
CCCN1CCN(c2nc(-c3cccs3)nc3ccccc23)CC1,0.8% (inactive),
COc1ccc(NC(=S)NNc2ccc(S(=O)(=O)Nc3ccccc3C(=O)O)cc2[N+](=O)[O-])cc1,52.4% (active),
Cc1ccc(/C(O)=C2/C(=O)C(=O)N(CC(=O)O)C2c2ccc([N+](=O)[O-])cc2)cc1 (stereo not given),3.5% (inactive),
CCN1C(=O)/C(=C\c2cn(-c3ccccc3)nc2-c2cccnc2)SC1=S,3.5% (inactive),
O=C(N/N=C/c1ccncc1)c1cccs1,-1.5% (inactive),
COC(=O)c1nn(-c2ccc(OC)cc2)ccc1=O,-2.9% (inactive),
COc1ccc(/C=C2\C(=O)NC(=S)N2C(=O)c2ccc(C)cc2)cc1,63.6% (active),
Cc1c(C(=O)N(Cc2nccn2C)C(C)C)oc2c(F)cccc12,-1% (inactive),
CCn1cc(/C=C/c2cc[n+](C)cc2)c2ccccc21,182% (inactive),

Structure (SMILES),inhibition (at 20 µM),inhibition [1]
COCCN(C(=O)C1CCC1)c1nnc(-c2cccnc2)s1,-0.2% (inactive),
COc1ccccc1NC(=O)/C(C#N)=C/C=C/c1ccco1,24.1% (inactive),
CC(C)C[C@@H](COc1ccccc1)N1CCN(C)CCC1=O,1.1% (inactive),
CCOC(=O)/C(=C/C=C1\Sc2ccccc2N1CC)C(C)=O,114% (active),145%
COc1ccc(C2NC(=O)c3ccccc3O2)cc1 (stereo not given),-1.3% (inactive),
Cn1c(=O)oc2cc(S(=O)(=O)NCc3ccc(F)cc3)ccc21,8.5% (inactive),
COc1cc(/C=C2/C(=N)N3N=C(C(C)C)SC3=NC2=O)ccc1OS(=O)(=O)c1ccccc1,22.3% (inactive),
COc1cc(/C=N/NC(=O)c2cccc(S(=O)(=O)N3CCOCC3)c2)cc(OC)c1O,-3.4% (inactive),
CN(CC(=O)NC1CCCCC1)S(=O)(=O)c1ccc2c(c1)c(=O)n(C)c(=O)n2C,-0.8% (inactive),
Cc1ccc(N(CC(=O)NCc2ccccc2Cl)S(=O)(=O)c2cccs2)cc1,0.6% (inactive),
Cc1ccccc1SCC(=O)Nc1cccc(C#N)c1,8.4% (inactive),
Cc1cccc(NC(=O)c2ccc(NCCc3ccccc3)c([N+](=O)[O-])c2)c1,96.9% (active),58.9%
O=C1/C(=C/c2ccco2)Cc2ccccc21,29.3% (inactive),
Cc1c(C(=O)NN)sc(=S)n1C,-1.3% (inactive),
COC(=O)c1ccc(CSc2nc3ccccc3[nH]2)o1,1.5% (inactive),
CC(C)(C)c1ccc(-c2nnc3sc(-c4ccncc4)nn23)cc1,-2.8% (inactive),
O=C(Nc1cccc2ncccc12)c1ccc(Cl)cc1,-1% (inactive),
CN(C)c1ccc(/C=C2\SC(=O)N(CC(O)Cn3c4ccccc4c4ccccc43)C2=O)cc1 (stereo not given),120% (active),
C=C1c2cccc(O)c2C(O)=C2C(=O)[C@]3(O)C(O)=C(C(N)=O)C(=O)[C@@H](N(C)C)[C@@H]3[C@@H](O)[C@H]12,63.7% (active),
O=c1cc(C(F)(F)F)nc(-c2cccnc2)[nH]1,-1.2% (inactive),
